Rin1-Abl PPI inh: inhibitors of human Rin1-Abl protein interaction. P00519+Q13671. TR-FRET Rin1/Abl binding, biochemical. inhibition, % at 7.35 µM. 0.4% of 360,000 active. AID 588664; in the data active = inhibition above about 5%, passing the limit was not always enough
MBD2 DNA inh: MBD2-methylated oligo binding inhibition. Q9UBB5. TR-FRET, MBD2 binding to methylated oligonucleotide. inhibition, % at 4.4 µM. 0.31% of 370,000 active. AID 686964; in the data active = inhibition above about 13%
LEDGF integ inh: blocks HIV-1 LEDGF/p75-dependent DNA integration. 0.64% of 370,000 active. AID 743269. inhibition, % at 3.7 µM. TR-FRET IN-LEDGF/p75 DNA integration, Eu/Cy5;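 active = inhibition above the screen-wide mean plus 3 SD, cut at about 13% in these data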;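 note: signal is the Cy5 over europium emission ratio at 671 and 618 nm; 0% = plate median of compound wells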
TCR CD3 inh: human TCR-CD3 binding inhibition | TAMRA-labeled TCR probe fluorescence, biochemical | inhibition, % at 9.4 µM | 0.37% of 360,000 active | AID 651800; in the data active = inhibition above about 19%;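 note: recombinant mutant TCR 2C K166C tagged with TAMRA read by polarization; 0% = receptor in buffer alone and 100% = receptor with positive control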
UHRF1 binding: UHRF1 methyl-DNA binding inhibition; inhibition, % at 4.4 µM; UHRF1 binding to methylated oligo, TR-FRET; 0.75% of 370,000 active;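 note: UHRF1 SRA domain binding a hemimethylated CpG hairpin DNA probe; 0% = median of test compound wells and 100% = reference inhibitor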
Target sequence (Q96T88 whole entry, looked up, the tested form may be a part): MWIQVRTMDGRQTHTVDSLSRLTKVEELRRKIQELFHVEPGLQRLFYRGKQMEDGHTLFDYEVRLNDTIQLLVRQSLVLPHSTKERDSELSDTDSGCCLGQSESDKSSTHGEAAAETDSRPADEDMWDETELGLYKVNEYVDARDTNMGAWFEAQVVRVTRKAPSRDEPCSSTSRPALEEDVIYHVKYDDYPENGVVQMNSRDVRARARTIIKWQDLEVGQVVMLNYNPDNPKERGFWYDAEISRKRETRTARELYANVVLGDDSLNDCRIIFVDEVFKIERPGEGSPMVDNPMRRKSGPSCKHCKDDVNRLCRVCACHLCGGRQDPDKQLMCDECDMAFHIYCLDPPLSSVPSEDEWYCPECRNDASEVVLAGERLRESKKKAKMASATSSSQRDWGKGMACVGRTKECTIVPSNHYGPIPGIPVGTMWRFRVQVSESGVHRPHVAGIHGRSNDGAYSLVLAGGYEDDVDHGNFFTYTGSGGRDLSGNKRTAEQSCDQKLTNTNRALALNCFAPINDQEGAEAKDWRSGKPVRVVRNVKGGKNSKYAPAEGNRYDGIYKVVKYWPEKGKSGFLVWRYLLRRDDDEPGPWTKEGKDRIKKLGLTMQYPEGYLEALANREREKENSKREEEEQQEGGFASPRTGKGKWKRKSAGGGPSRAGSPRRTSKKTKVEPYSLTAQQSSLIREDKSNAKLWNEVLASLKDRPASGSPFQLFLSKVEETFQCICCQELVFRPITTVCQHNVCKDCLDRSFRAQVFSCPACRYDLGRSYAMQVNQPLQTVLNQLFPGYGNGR
UHRF1 DNA bind: UHRF1 methyl-oligo binding inhibition as MBD2 counter-screen; UHRF1 binding to methylated oligonucleotide, TR-FRET; 25% of 1,000 active; inhibition, % at 4.4 µM; shares compounds with MBD2 DNA inh; AID 720530;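 note: UHRF1 SRA domain binding a labeled hemimethylated CpG hairpin DNA; 0% = vehicle only and 100% = reference inhibitor with vehicle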
MBD2 DBD conf: confirmation of human MBD2-DBD methylated oligonucleotide binding inhibitors | shares compounds with MBD2 DNA inh | TR-FRET MBD2-DBD binding to methylated oligonucleotide | inhibition, % at 4.4 µM | 26% of 1,000 active | AID 720531; in the data active = inhibition above about 14%
Starred values were filed as active, the others as inactive; x = not tested or not shown. Rows were chosen to be rich in hits. Some 2% of all compounds tested hit in one or more screens of this group. Cut-off read from the data, not from the text of the source, unless noted: active = inhibition above about 21%; inactive = the rest.

SMILES	Rin1-Abl PPI inh	MBD2 DNA inh	LEDGF integ inh	TCR CD3 inh	UHRF1 binding	UHRF1 DNA bind	MBD2 DBD conf
C=CC[C@@H](CC(=O)N(CCO)Cc1ccccc1)C(=O)N[C@@H](C)COC(=O)[C@@H](CC=C)CC(=O)OC(C)(C)C	2.3	17.1*	7.9	1.1	27.4*	9.4	4.7
O=C(CSc1nc(=O)n(CCCN2CCOCC2)c2c1CCCC2)Nc1ccc(F)cc1	0.2	1.4	2.2	1.5	-2.6	x	x
CCN(CC)c1ccc(C(=O)NNC(=O)CNC(=O)c2ccco2)cc1	-1.9	-0.3	-6.9	-2.6	0.4	x	x
NC(=O)c1ccc(NC(=O)COC(=O)/C=C/c2ccc(Br)o2)cc1	0.0	27.0*	21.7*	10.9	53.0*	33.9*	22.2*
C/C(=N\NC(=O)C1CCCN(S(=O)(=O)c2ccccc2)C1)c1ccccn1 (stereo not drawn)	-4.7	15.9*	-2.0	-0.6	-1.9	6.0	6.7
Cc1ccc(NC(=O)CSCC(=O)Nc2ccccc2N2CCCC2)cc1	-4.6	-0.2	-4.1	-2.1	3.7	x	x
Cc1ccc(S(=O)(=O)NC[C@@H]2C[C@H](c3ccccc3)ON2S(=O)(=O)c2ccc(C)cc2)cc1	x	-3.8	-2.1	x	1.0	x	x
COC(=O)C1(C)COP(=O)(Nc2ccc(OC)cc2)OC1 (stereo not drawn)	3.9	0.3	-2.1	-5.2	3.5	x	x
CC1=NN(c2ccc(C)cc2)C(=O)/C1=C\C=C\c1ccccc1	4.2	-0.3	7.7	0.7	1.7	x	x
CCOC(=O)N1C(=O)C[C@](Sc2ccc(OC)cc2)(C(=O)N2CCCC2)[C@H]1c1ccc(OC)cc1	x	3.5	1.1	x	8.7	x	x
Fc1ccc(-c2nc3c4ccccc4ccn3c2Cc2cccc(Cl)c2)cc1	3.6	-1.3	0.7	-4.5	13.2	x	x
O=C(NCc1ccc2c(c1)OCO2)C1CCC(CNS(=O)(=O)c2ccc(Cl)cc2)CC1 (stereo not drawn)	2.7	20.3*	-1.0	4.3	-2.3	7.5	3.2
Cc1nn(-c2ccccc2)c(C)c1C(=O)OCC(=O)Nc1ccccc1	1.9	-0.5	1.8	0.0	1.2	x	x
CNC(C)C(=O)NC(C(=O)N1CCCC1C(=O)NNc1ccccc1)C(C)C (stereo not drawn)	5.9	45.5*	11.4	-3.2	56.1*	8.5	2.1
OC[C@@H]1CN(Cc2ccccc2)C[C@H](n2cnc3c(NCc4ccco4)ncnc32)O1	1.4	2.8	1.1	-0.5	0.6	x	x
CCN(CC)CCNC(=O)C1c2cc(OC)c(OC)cc2C(=O)N(C)C1c1cccs1 (stereo not drawn)	3.6	42.3*	-3.5	-6.4	0.2	3.3	1.1
CCCOCc1ccc(O)c2ncccc12	-1.4	19.3*	-2.4	-15.3	-1.0	0.2	2.4
CC1CCC(NCc2ccco2)CC1 (stereo not drawn)	0.5	18.0*	1.1	4.0	1.9	0.4	5.8
COC(=O)[C@H]1CN(C(=O)c2ccccc2)C(=O)N1	-1.2	2.5	-0.1	-2.0	-2.4	x	x
COc1ccccc1/C=N/NC(=O)CC(=O)NCCc1ccccc1	-3.2	-2.2	-2.9	4.2	-0.7	x	x
CN1CCCN(C(=O)C2CCCN(C(=O)c3ccc4c(c3)NC(=O)CS4)C2)CC1 (stereo not drawn)	x	25.3*	6.3	x	-0.1	9.4	3.2
CCN(CC)CCCNC(=O)c1cc(Nc2ccc(OC)cc2)nc2ccccc12	-2.5	-3.1	-5.3	-8.7	-0.9	x	x
N#CCC(=O)Nc1ccc(C(=O)OCC(=O)c2ccc3c(c2)NC(=O)CO3)cc1	-0.6	14.0*	-1.6	7.9	14.1	17.0	13.3*
Cc1ccc(-c2cc(-c3ccccc3)nc(Cl)n2)cc1	1.3	0.5	-1.2	-1.0	-0.9	x	x
CC1(C)CC(=O)C=C(NCc2ccco2)C1	-0.3	34.8*	-1.8	-4.0	2.4	4.2	2.9
SMILES	Rin1-Abl PPI inh	MBD2 DNA inh	LEDGF integ inh	TCR CD3 inh	UHRF1 binding	UHRF1 DNA bind	MBD2 DBD conf
Oc1cccc(/C=N/Nc2ncnc3c2ncn3Cc2ccccc2)c1	-2.7	-0.1	-2.1	-8.4	-2.8	x	x
Cc1[nH]nc(C(=O)NN=Cc2ccccc2Cl)c1N=NN(C)C	1.7	-0.8	-1.5	0.5	-1.2	x	x
Clc1ccc2c(c1)-c1ccccc1C1=NCCN12	-0.4	22.3*	-5.2	-3.2	-3.0	2.3	42.1*
Cc1ccccc1C(=O)OCC(=O)Nc1cccc(S(=O)(=O)N2CCCCC2)c1	5.2	0.2	-5.0	-8.5	3.1	x	x
Cc1ccc(/C=C2\SC(=S)N(CCC(=O)NNC(=O)c3ccc(O)cc3)C2=O)cc1	0.1	-2.0	-1.7	-0.1	1.3	x	x
COC(=O)[C@@]1(C(C)C)N=C(c2cc(OC)c(OC)c(OC)c2)[C@]2(O1)C(=O)N(Cc1cn(Cc3ccccc3)nn1)c1ccc(F)cc12	x	13.8*	-2.7	x	16.2	11.8	6.0
Cc1cc(C)n(C(=O)/C(C#N)=C/N(C)C)n1	1.1	38.7*	1.9	-0.3	5.4	3.8	5.3
COc1ccc(/C=C2/C(=O)N(c3ccccc3)N=C2C)cc1Br	6.9	15.2*	0.8	-0.6	14.3	5.5	0.8
Nc1cc(Nc2ccccc2)ccn1	1.9	44.4*	-4.0	4.5	-0.6	7.2	1.7
Cc1ccc(CC(=O)Nc2cccc(C)n2)cc1	7.0	15.0*	3.5	-6.9	20.4	6.2	2.5
COc1cc(C(=O)N2CCN(C3=NS(=O)(=O)c4ccccc43)CC2)cc(OC)c1OC	-2.6	4.5	-0.2	-0.8	1.7	x	x
CC1CCCN(CCCNC(=O)c2ccc3c(c2)N(Cc2ccc(F)cc2)C(=O)c2ccccc2S3=O)C1 (stereo not drawn)	1.0	17.4*	0.1	3.5	-0.8	7.3	3.1
Cc1ccc(S(=O)(=O)NNC(=O)c2ccncc2)cc1	-2.9	22.7*	-3.5	-6.3	5.0	9.5	6.0
O=C(O)CC(NC(=O)COc1ccc(Cl)cc1Cl)C(=O)O (stereo not drawn)	1.4	26.1*	-1.6	3.6	1.1	5.3	1.6
CN(C(=O)C=Cc1ccccc1)c1ccccc1	-0.5	24.3*	-0.6	-5.3	1.7	4.8	0.9
Cc1ccc(NC(=O)C2(C)CCN2C(=O)CC(c2ccccc2)c2ccccc2)cc1 (stereo not drawn)	0.3	1.8	-0.2	2.9	0.8	x	x
COc1ccc(CCC(=O)NCC23CC4CC(CC(C4)C2)C3)cc1	1.5	-0.4	7.6	-9.8	1.7	x	x

Compound activity (PubChem BioAssay)
